The record followed here is PubChem BioAssay (NCI).

The panel holds about 83,000 compounds, 20% with a hit somewhere; the sample as a whole holds those more often.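 Values shown are percent growth following 48 h exposure of cells in 96-well plates to a single concentration of compound; below 10 was considered active.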 The source made the active and inactive calls.

The test system of this test is MCF7 breast. The experiment in a line: NCI-60 one-dose screen, 48 h (100 = growth as untreated, 0 = no growth, -100 = all killed). The following applies: 10 µM unless noted.
On to `NC(CCl)=NCC12CC3CC(CC(C3)C1)C2`, for which the growth is -29.1% (active).
In the case of `C=CCc1cc(OC)c(O)c(OC)c1` it was 96.9% (inactive); in that of `O=C(O)CC1=CCCCC1`, 96.7% (inactive); in that of `COC(=O)C1=C(C)C(=O)CC1`, 97.4% (inactive).
Regarding `O=C(c1cccc(C(=O)c2ccc3c4c(cccc24)C(=O)N(c2ccccc2)C3=O)c1)c1ccc2c3c(cccc13)C(=O)N(c1ccccc1)C2=O`, the growth was 86.8% (inactive).
With `O=c1n(CC2CO2)c(=O)n(CC2CO2)n1CC1CO1` (centres undefined), the growth is 31% (inactive).
For the compound `CCCC1OC(c2ccco2)OCC1CC` (centres undefined), the growth is 117% (inactive).
For the compound `COc1cc2c(c(OC)c1OC)-c1ccc(SC)c(=O)cc1[C@@H](NC1OC(CO)C(O)C(O)C1O)CC2` (some centres undefined), the growth is 13.9% (inactive).
The result for `ClCC(Cl)C1CCC(Cl)C(Cl)C1` (centres undefined) reads 87.1% (inactive).
Regarding `O=C(O)c1c[nH]c2ccccc2c1=O`, the growth is 93.9% (inactive).
Regarding `O=C(O)c1cccc(-n2ncc(Cl)c(Cl)c2=O)c1`, the growth is 74.8% (inactive).
For the compound `S=c1nc2[nH]c3ccccc3c2n[nH]1`, the growth was 92.2% (inactive).
Take `NCCCN1CCCC1=O`: the growth was 104% (inactive).
For the compound `O=S(=O)(O)c1cccc2cccnc12`, the growth is 106% (inactive).
The result for `CC(=O)OCC1CCC(COC(C)=O)CC1` (centres undefined) reads 90.9% (inactive); that for `CC1CCC(C(C)(C)[N+](C)(C)C)CC1` (centres undefined), 94.4% (inactive); that for `O=C(CCCl)OCCOc1ccccc1`, 92.1% (inactive).
In the case of `CC(=O)Nc1ccc(/C=C2\SC(=S)N(/C=C(\C(C)=O)C(N)=O)C2=O)cc1` it was 96.4% (inactive); in that of `CC(=O)Nc1ccc(O)c(C)c1`, 99.9% (inactive).
